Source: PubChem BioAssay
This is one part of a sample in which hits are shown more often than they occur.
RE007 growth inh: qHTS Assay for Inhibitors of the HIV-1 protein Vpr | S. pombe RE007 Vpr strain, BacTiter-Glo ATP luminescence, 24 h | Potency, µM (series often up to 92.2 µM), for the others: at the top dose activity change, negative = less growth, most hits filed as inhibitors | hit rate 0.21% among 360,000 | AID 651644, 2012; active = well fitted falling curve with a large enough effect; also: potency is read from the fitted curve at half-maximal effect; % is scaled to controls: 0 for no effect and ±100 for the full control effect; nearly all actives have a fitted effect of over 50% in size
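Fission yeast RE007 carrying one integrated HIV-1 vpr copy, seeded at OD 0.01 in PMG+AL medium with 23 nL pinned compound. Grown 24 h at 30 degrees; viability read by BacTiter-Glo luminescence after 5 min.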
Cycloheximide cs: Cycloheximide Counterscreen for Small Molecule Inhibitors of Shiga Toxin | max response, % | AID 2314, 2010 | cell reporter, cycloheximide protein synthesis inhibition counterscreen | hit rate 12% among 300,000; in the data active = max response mostly above about 13%, no sharp cut-off; inactive = mostly below about 14%; also: read at 38.3 µM for the half of the compounds with a filed dose; 0% is about no effect
LmPK inhibitor: qHTS Assay for Inhibitors of Leishmania Mexicana Pyruvate Kinase (LmPK); hit rate 0.37% among 290,000; purified LmPK, Kinase-Glo ATP luminescence, 1 h; Q27686; Potency, µM (doses to about 57.5 µM), inactives show at the highest dose activity change, negative = inhibition, most hits filed as inhibitors; also: potency is read from the fitted curve at half-maximal effect; % is scaled to controls: 0 for no effect and ±100 for the full control effect
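Purified LmPK (0.1 nM) converted ADP (0.1 mM) to ATP with PEP (0.5 mM) in imidazole buffer pH 7.2 with KCl and MgCl2, 1 h at room temperature. ATP was read by Kinase-Glo luminescence; data normalized to uninhibited and no-enzyme controls.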
Giardia FBPA inh: qHTS Assay for Inhibitors of Fructose-1,6-bisphosphate Aldolase from Giardia Lamblia; A8B2U2; purified Giardia FBPA; Potency, µM (series often up to 59.6 µM), for inactives: at the top dose activity, negative = inhibition, hits mostly inhibitors; hit rate 0.71% among 290,000; AID 2451, 2010; also: potency is read from the fitted curve at half-maximal effect; % is scaled to controls: 0 for no effect and ±100 for the full control effect; nearly all actives have a fitted effect of over 55% in size
Target sequence (A8B2U2 whole entry, looked up): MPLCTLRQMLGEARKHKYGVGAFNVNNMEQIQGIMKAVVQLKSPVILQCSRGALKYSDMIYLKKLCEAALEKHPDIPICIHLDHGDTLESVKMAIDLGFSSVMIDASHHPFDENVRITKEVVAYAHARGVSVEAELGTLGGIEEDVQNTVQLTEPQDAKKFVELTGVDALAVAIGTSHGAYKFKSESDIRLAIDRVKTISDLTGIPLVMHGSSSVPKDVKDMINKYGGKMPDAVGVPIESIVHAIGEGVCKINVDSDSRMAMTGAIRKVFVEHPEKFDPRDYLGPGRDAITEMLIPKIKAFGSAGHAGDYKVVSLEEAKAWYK
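40 nM FBPA preincubated 10 min at RT with compound (up to 57.5 uM final), then substrate plus GAPDH/TPI/NAD/arsenate coupling and diaphorase/resazurin added. Fluorescence read after 20 min at RT, 525/598 nm.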
TbPYK inhibitor: qHTS of Trypanosoma Brucei Inhibitors; TbPYK enzyme, Kinase-Glo Plus ATP luminescence, 45 min; Potency, µM (highest dose often 76.8 µM), for the others: at the top dose activity, negative = inhibition, actives largely listed as inhibitors; hit rate 0.12% among 410,000; AID 624173, 2012; also: potency is read from the fitted curve at half-maximal effect; % is scaled to controls: 0 for no effect and ±100 for the full control effect; nearly all actives have a fitted effect of over 50% in size
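Quantitative HTS: titrated library compounds versus trypanosomal pyruvate kinase in TEA buffer (pH 7.2) containing KCl, MgCl2, BSA and Tween-20. Reactions were initiated with ADP, 130 uM final. Kinase-Glo Plus luminescence was read after 45 min at RT.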
Shiga toxin inh: A qHTS for Small Molecule Inhibitors of Shiga Toxin; hit rate 9.2% among 290,000; Vero cells, Shiga toxin protein synthesis inhibition reporter; inhibition, % at 38.7 µM; in the data active = inhibition mostly above about 28%, no sharp cut-off; inactive = mostly below about 43%; also: 0% is about no effect
The depositor's hits bear a star; [ ] = another dose, or the depositor's remark. Unless noted, calls follow the shape of the dose curve; as a rule, active = well fitted curve in the direction sought with a large enough effect; inconclusive = small, poorly fitted or top-dose-only effect, or another doubt; inactive = no such curve, though single readings can be large; an effect the other way counts as inactive or inconclusive.

What do the screens show for `O=C(NCCSCc1ccco1)Nc1ccccc1`?
RE007 growth inh: -1%; Cycloheximide cs: 48*; LmPK inhibitor: 3%; Giardia FBPA inh: 0%; TbPYK inhibitor: -3%; Shiga toxin inh: 57

How did O=C(N/N=C/c1ccc(Br)cc1)c1ccc(F)cc1 do in these assays?
RE007 growth inh: -5%; Cycloheximide cs: 35*; LmPK inhibitor: -3%; Giardia FBPA inh: 0%; TbPYK inhibitor: -8%; Shiga toxin inh: 47*

Results for CCOc1ccc(-n2nc(CO)c(C(=O)NCc3cccc(OC)c3)n2)cc1 ?
TbPYK inhibitor: 1%

How did COc1ccc(-c2nnc(SCC#CCO)o2)cc1OC do in these assays?
RE007 growth inh: 8%; Cycloheximide cs: -2; LmPK inhibitor: -10%; Giardia FBPA inh: -3%; TbPYK inhibitor: -12%; Shiga toxin inh: 12

Results for C/C(=N\NC(=O)c1cccc2ccccc12)c1cccs1 ?
RE007 growth inh: 19%; Cycloheximide cs: 29*; LmPK inhibitor: -2%; Giardia FBPA inh: inconclusive; TbPYK inhibitor: -6%; Shiga toxin inh: 70*

What do the screens show for `CCNC(=O)c1ccc2nc(Cc3ccccc3)oc2c1`?
TbPYK inhibitor: 5%

Results for S=C1NNC2(CC3CC2C2CCCC32)NN1 (stereo not given) ?
RE007 growth inh: 4%; Cycloheximide cs: 16*; LmPK inhibitor: 2%; Giardia FBPA inh: inconclusive; TbPYK inhibitor: -19%; Shiga toxin inh: 22

How did CCC(C)Sc1oc(-c2ccco2)nc1S(=O)(=O)c1ccc(C)cc1 (stereo not given) do in these assays?
TbPYK inhibitor: 4%

What do the screens show for `COc1ccc(Nc2nc(-c3cc4cccc(OC)c4oc3=O)cs2)cc1`?
RE007 growth inh: 9%; Cycloheximide cs: 21*; LmPK inhibitor: -2%; Giardia FBPA inh: 0%; TbPYK inhibitor: -12%; Shiga toxin inh: 30

Results for Cc1nc2ccc(-c3nc4ccccc4o3)cc2[nH]1 ?
RE007 growth inh: -12%; Cycloheximide cs: 52*; LmPK inhibitor: -15%; Giardia FBPA inh: 4%; TbPYK inhibitor: -3%; Shiga toxin inh: 68*

What do the screens show for `Cc1cc(N2CCCC2)ccc1/C=C1\NC(=S)N(C)C1=O`?
RE007 growth inh: -5%; Cycloheximide cs: 21*; LmPK inhibitor: -4%; Giardia FBPA inh: -26%; TbPYK inhibitor: -18%; Shiga toxin inh: 28

What do the screens show for `COc1ccccc1C(=O)NC1CCCCCCC1`?
RE007 growth inh: inconclusive; Cycloheximide cs: 20*; LmPK inhibitor: 3%; Giardia FBPA inh: 5%; TbPYK inhibitor: 6%; Shiga toxin inh: 102*

What do the screens show for `CC(C)[N+]1(C)[C@@H]2CC[C@H]1CC(OC(=O)[C@@H](CO)c1ccccc1)C2` (stereo not given in full)?
Giardia FBPA inh: 6%

Results for Nc1ccc2oc(C3CCCCC3)nc2c1 ?
RE007 growth inh: -13%; Cycloheximide cs: 55*; LmPK inhibitor: -3%; Giardia FBPA inh: -14%; TbPYK inhibitor: 1%; Shiga toxin inh: 97*

What do the screens show for `C=C(C)Cn1c(=O)c2c(nc3n2CCN3c2cc(C)cc(C)c2)n(C)c1=O`?
TbPYK inhibitor: 6%

How did CCCCC(=O)N1CCc2cc(OC)c(OC)cc2C1COc1ccc(C(=O)OCC)cc1 (stereo not given) do in these assays?
TbPYK inhibitor: -5%

How did Cc1ccc(/C=N/Nc2nc(C)cc(C)n2)cc1 do in these assays?
RE007 growth inh: 19%; Cycloheximide cs: 14*; LmPK inhibitor: -1%; Giardia FBPA inh: inconclusive; TbPYK inhibitor: 6%; Shiga toxin inh: 57*

Results for CCC(=O)C1=C(c2cccc(OC)c2)N(C(=O)CC)n2c(nnc2C2CCCCC2)S1 ?
TbPYK inhibitor: 16%

Results for O=C(CCSCc1cccc(F)c1)NCc1ccc(F)cc1 ?
RE007 growth inh: -8%; Cycloheximide cs: -1; LmPK inhibitor: 7%; Giardia FBPA inh: 12%; TbPYK inhibitor: -26%; Shiga toxin inh: -11

Results for Cc1cc(C(=O)Nc2ccc(F)cc2F)on1 ?
RE007 growth inh: -10%; Cycloheximide cs: 15*; LmPK inhibitor: 1%; Giardia FBPA inh: -4%; TbPYK inhibitor: 3%; Shiga toxin inh: 6

How did CCOc1ccc(/C(O)=C2/C(=O)C(=O)N(c3nc(C)c(C)s3)C2c2ccco2)cc1 (stereo not given) do in these assays?
RE007 growth inh: -20%; Cycloheximide cs: 18*; LmPK inhibitor: 0%; Giardia FBPA inh: 15%; TbPYK inhibitor: 1%; Shiga toxin inh: 123*

What do the screens show for `Cc1ccc(-c2cc(C(=O)N3CCN(S(=O)(=O)c4ccc(Br)s4)CC3)[nH]n2)cc1C`?
TbPYK inhibitor: -1%[15.4 µM]

Results for CCc1ccccc1Oc1ccc(S(=O)(=O)N2CCN(C)CC2)cn1 ?
RE007 growth inh: 3%; TbPYK inhibitor: -1%

Results for c1ccc(CNc2ncncc2-c2ccoc2)cc1 ?
Giardia FBPA inh: -8%

What do the screens show for `CCS(=O)(=O)N1Cc2ccccc2CC1C(=O)Nc1ccc(OC)c(OC)c1` (stereo not given)?
RE007 growth inh: -14%; Cycloheximide cs: -3; LmPK inhibitor: 3%; Giardia FBPA inh: -2%; TbPYK inhibitor: 9%; Shiga toxin inh: -9

Results for NC(=O)c1ccccc1NC(=O)Nc1cccc(Cl)c1Cl ?
RE007 growth inh: -2%; Cycloheximide cs: 6; LmPK inhibitor: 0%; Giardia FBPA inh: 1%; TbPYK inhibitor: -14%; Shiga toxin inh: 1

Results for CCOc1ccccc1NC(=O)CCS(=O)(=O)c1ccc2c(c1)oc(=O)n2C ?
TbPYK inhibitor: 10%

What do the screens show for `CCCCOc1ccc(C(=O)NCc2ccccn2)cc1`?
RE007 growth inh: 25%; Cycloheximide cs: 21*; LmPK inhibitor: -5%; Giardia FBPA inh: 0%; TbPYK inhibitor: 0%; Shiga toxin inh: 34

Results for Cc1ccc(-c2csc(N/N=C/c3ccco3)n2)cc1 ?
RE007 growth inh: -4%; Cycloheximide cs: 35*; LmPK inhibitor: 3%; Giardia FBPA inh: -14%; TbPYK inhibitor: -14%; Shiga toxin inh: 73*

Results for Cc1ccc(-n2nc3c(=O)n(CC(=O)NCc4cccs4)nc(C)c3c2C)cc1 ?
RE007 growth inh: 9%; Cycloheximide cs: 2; LmPK inhibitor: 3%; Giardia FBPA inh: 7%; TbPYK inhibitor: 4%; Shiga toxin inh: -1

Results for Cc1ccc(NC(=O)N2CCCC(c3nc(-c4ccc(F)cc4)no3)C2)cc1 (stereo not given) ?
RE007 growth inh: 5%; Cycloheximide cs: 15; LmPK inhibitor: 1%; Giardia FBPA inh: -3%; TbPYK inhibitor: -7%; Shiga toxin inh: 60*
